Compound activity deposited in PubChem by National Center for Advancing Translational Sciences (NCATS).
Pf Dd2 growth = blocks in vitro growth of P. falciparum Dd2; Potency, µM (highest dose often 28.9 µM), for inactives: at the highest dose activity, negative = inhibition, hits mostly inhibitors; P. falciparum Dd2 growth, SYBR Green, 72 h; AID 1347417; hit rate 4.3% among 120,000; active = well fitted inhibition curve with a large enough effect;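 also: plate controls were DMSO vehicle for no effect and reference drug for full effect; nearly all actives have a fitted effect of over 65% in size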
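Infected erythrocytes (Dd2, 0.3% parasitemia, 2.5% hematocrit final) are added to compound in RPMI-1640/Albumax II medium, grown 72 h at 37C in low oxygen, then lysed with saponin/Triton-X containing SYBR Green and read by fluorescence.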
* marks the source's active call; other numbers are inactive results; [ ] = remark or other dose. The full list was thinned out, with hits kept by preference. Potency is read from the fitted curve at half-maximal effect.

CC1CCN(S(=O)(=O)c2ccc(C(=O)Nc3sc4c(c3C(N)=O)CC(C)(C)NC4(C)C)cc2)CC1 was read as Pf Dd2 growth inactive.
`Cc1ccc(C(=O)N[C@H]2CO[C@H]3[C@@H]2OC[C@@H]3n2nnnc2Oc2ccccc2)cc1` gave Pf Dd2 growth inactive.
Screening Cc1cnc(-c2cccnc2)n1C1CCN(C(=O)c2ccncc2)CC1 returned Pf Dd2 growth 5%.
COc1ccc(OC)c(NC(=O)c2cnc(N3CCCC3)nc2C)c1 was read as Pf Dd2 growth 26%.
`COCCn1cc(CN(C)CCc2c(C)noc2C)ccc1=O` gave Pf Dd2 growth 12%.
For Cc1ccccc1CCC1CCCN(C(=O)c2ccccc2-c2nn[nH]n2)C1 (centres undefined) the results were Pf Dd2 growth -14%.
Cc1noc(C)c1CNCC1(CO)C[C@@H](O)[C@@H](O)C1 (some centres undefined) was read as Pf Dd2 growth -10%[44.1 µM].
Screening COc1ccc(NC(=O)N2C[C@@H]3C[C@H](C2)c2ccc(NC(=O)C4CCCCC4)c(=O)n2C3)cc1 returned Pf Dd2 growth inactive.
`c1ccc2sc([C@H]3CCN(Cc4ccc5c(c4)OCO5)C3)nc2c1` gave Pf Dd2 growth inactive.
`OCCC1CN(Cc2cnn(-c3ccccc3)c2)CCN1Cc1cccs1` (centres undefined) gave Pf Dd2 growth inactive.
CN1CC(=O)N(C2CCC2)Cc2c1ncnc2N1CCc2ccccc2C1 was read as Pf Dd2 growth -22%.
`CCOc1ccc(C(=O)c2cn(Cc3ccc(Cl)cc3)c3cc(OC)c(OC)cc3c2=O)cc1` gave Pf Dd2 growth 7.9µM*.
`CCNC(=O)[C@@H]1C[C@H](NC(=O)Cc2ccccc2F)CN1C1CCOCC1` gave Pf Dd2 growth 2%.
`CCc1ccccc1Nc1sc(C(=O)c2cccc(OC)c2)c(N)c1S(=O)(=O)c1ccccc1` gave Pf Dd2 growth 11µM*.
For CN1C(=O)C2(c3ccccc31)N(c1ccc(F)c(Cl)c1)C(=O)CS2(=O)=O (centres undefined) the results were Pf Dd2 growth -15%.
CCC(=O)Nc1sc2c(c1C(=O)Nc1ccc(OC)cc1)CCC(C(C)(C)C)C2 (centres undefined) was read as Pf Dd2 growth -2%.
Screening O=C1c2[nH]nc(-c3ccccc3O)c2C(c2ccccc2F)N1Cc1ccncc1 (centres undefined) returned Pf Dd2 growth 19%.
`COc1ccccc1N1CCN(CCCNC(=O)c2cnn(-c3cccc(Cl)c3)c2C2CCN(C(=O)OC(C)(C)C)CC2)CC1` gave Pf Dd2 growth 2µM*.
`CCOc1ccc(C(=O)OCc2cc(=O)n3nc(C4CC4)sc3n2)cc1` gave Pf Dd2 growth -7%.
`CC(C)NC(=O)N[C@H]1CCN2C(=O)c3cc(-c4ccc5c(c4)OCO5)ccc3NC(=O)[C@@H]2C1` gave Pf Dd2 growth inactive.
CC(C)(C)CN1CCNc2cc(Nc3cccnc3)ncc2C1 was read as Pf Dd2 growth -20%[44.1 µM].
Screening CN1C(=O)CO[C@H]2CN(C(=O)c3ccccn3)C[C@H]21 returned Pf Dd2 growth -18%[44.1 µM].
Screening COCC(=O)NC[C@H]1O[C@H](Cc2cc(CN(C)C)on2)CC[C@@H]1O returned Pf Dd2 growth 0%[44.1 µM].
`COc1cccc(-c2cc(-c3cccs3)nc3c(C)noc23)c1` gave Pf Dd2 growth inactive.
For COC(=O)[C@@H](C)NC(=O)[C@H]1CN(C(=O)c2cccnc2)CCN1C(=O)NC(C)C the results were Pf Dd2 growth -12%[44.1 µM].
For CCCNC(=O)N1CCC(O)(c2cnc(CN3CCC3)s2)CC1 the results were Pf Dd2 growth inactive.
For CCCCOCc1cc(CN2CCN(c3cccc(Cl)c3)CC2)c(O)c2ncccc12 the results were Pf Dd2 growth 1µM*.
Cc1ccc(NC(=O)c2c(C)oc3ccc(O)c(CN(C)Cc4ccccc4)c23)c(C)c1 was read as Pf Dd2 growth 1.3µM*.
CN1CCC(OC2CCN(S(=O)(=O)c3ccc(F)cc3F)CC2)CC1 was read as Pf Dd2 growth -3%.
`CCNc1ncc(CN2CCCC(CCc3cccc(C(F)(F)F)c3)C2)cn1` (centres undefined) gave Pf Dd2 growth 7.9µM*.
Screening Cn1ccnc1CN1C(=O)CO[C@H]2CN(Cc3ccc(S(C)(=O)=O)cc3)C[C@H]21 returned Pf Dd2 growth inactive.
Screening CCN(CC)CCn1c(=N)n(CCOc2ccccc2Cl)c2ccccc21 returned Pf Dd2 growth 4.5µM*.
For O=C(NCCc1cccc(F)c1)C1CCCN(C2CCN(C(=O)C3CC3)CC2)C1 (centres undefined) the results were Pf Dd2 growth -29%.
Screening CC(=O)N1CCC(N(Cc2ccco2)C(=O)Nc2ccc(C)c(Cl)c2)CC1 returned Pf Dd2 growth 1%.
For CC(C)c1ccc(NC(=O)CSC2=Nc3ccccc3C3=NC(CCC(=O)NCc4ccc(F)cc4)C(=O)N23)cc1 (centres undefined) the results were Pf Dd2 growth -11%.
`COCCNC(=O)c1nc(-c2cccc(C(F)(F)F)c2)c2cnccn12` gave Pf Dd2 growth 10µM*.
`CC(C)(C)OC(=O)N1CCC(c2c(C(=O)NCc3ccccc3)cnn2-c2cccc(F)c2)CC1` gave Pf Dd2 growth 10µM*.
Screening CCOC(=O)c1cc(-c2ccc(OC)cc2)n(CCC(=O)NCc2ccccc2OC)c1C returned Pf Dd2 growth 7.9µM*.
COc1ccccc1CN1CCc2nc(C(=O)Nc3ccccc3)oc2CC1 was read as Pf Dd2 growth 11µM*.
For Cc1ccc(F)cc1S(=O)(=O)N1CCC(n2cnnc2C(C)C)CC1 the results were Pf Dd2 growth inactive.
CCNC(=O)NCC1c2cc(OC)c(OC)cc2CCN1C(=O)Nc1ccc(C)cc1 (centres undefined) was read as Pf Dd2 growth inactive.
Screening COCc1ncc(C)n1C1CCCNC1 (centres undefined) returned Pf Dd2 growth -10%.
`CN1CCN(C(=O)c2cnn(-c3cccc(F)c3)c2C2CCN(C(=O)OC(C)(C)C)CC2)CC1` gave Pf Dd2 growth 22%.
`CCCCCC(=O)N1CC[C@@H](CC(=O)NCc2ccc(F)cc2)[C@@H](CC)C1` gave Pf Dd2 growth -3%[44.1 µM].
`COCCn1c(Cn2ccc3ccccc32)nnc1C1CC(N)C1` (centres undefined) gave Pf Dd2 growth 1%.
Screening Cc1ccc(OCc2nc(C3CCNC3)no2)cc1 (centres undefined) returned Pf Dd2 growth -1%.
Screening COCCN1C(=O)CS(=O)(=O)C12CCN(C(=O)c1ccc(OC)cc1OC)CC2 returned Pf Dd2 growth -6%.
CCc1nc2cc(N3CCCC(C(=O)NC4CC4)C3)cnc2nc1CC (centres undefined) was read as Pf Dd2 growth inactive.
For O=C1NCc2ccccc2CC12CCN(Cc1cnc3ccccc3c1)C2 (centres undefined) the results were Pf Dd2 growth -20%.
Cn1nc(-c2ccccc2F)c2cc(C(=O)NCc3cccc(Cl)c3)sc21 was read as Pf Dd2 growth -8%.
Screening COc1cccc(CN2CCC3(CC2)C(=O)NCN3Cc2ccc(Cl)cc2)c1 returned Pf Dd2 growth -17%.
For COC1CCOC2(CCN(C(=O)Nc3cccc(C)c3)CC2)C1 (centres undefined) the results were Pf Dd2 growth 18%.
CCOC(=O)c1cc(-c2ccc(OC)cc2)nn1Cc1ccccc1 was read as Pf Dd2 growth -1%.
For CCOCCCNC(=O)C1CCCN(c2ncnc3onc(C)c23)C1 (centres undefined) the results were Pf Dd2 growth 1%.
`COc1ccc(C(=O)Nc2cccc(-c3nnc4n3CCCC4)c2)cc1OC` gave Pf Dd2 growth 5µM*.
